The term AC50 denotes the concentration at which the activity in the assay is half-maximal.

Activity calls are given as the source filed them. How the source made its calls: active means hit-call score of the fitted dose curve at least 0.9, where 1 is the maximum; inactive means score below 0.9.

The assay can be described thus: ATG_RORE_CIS: Attagene CIS-FACTORIAL HepG2 Assay for human RAR-related Orphan Receptor Element (RORE) (AID 2282959). To be noted: HepG2 Attagene cis-factorial RORE reporter, mRNA; actives raise or lower the signal. Here is the method: ATG_CIS is a cell-based, multiplexed-readout assay that uses HepG2, a human liver cell line, with measurements taken at 24 hours after chemical dosing in a 24-well plate.ATG_RORE_CIS is one of 52 assay component(s) measured or calculated from the ATG_CIS assay. It is designed to make measurements of mRNA induction, a form of inducible reporter, as detected with fluorescence intensity signals by Reverse transcription polymerase chain reaction (RT-PCR) and Capillary electrophoresis technology.Data from the assay component ATG_RORE_CIS was analyzed into 1 assay endpoint. This assay endpoint, ATG_RORE_CIS, was analyzed with bidirectional fitting relative to DMSO as the negative control and baseline of activity. Using a type of inducible reporter, measures of mRNA for gain or loss-of-signal activity can be used to understand the reporter gene at the transcription factor-level as they relate to the gene RORA and RORB and RORC. Furthermore, this assay endpoint can be referred to as a primary readout, because this assay has produced multiple assay endpoints where this one serves a reporter gene function. To generalize the intended target to other relatable targets, this assay endpoint is annotated to the nuclear receptor intended target family, where the subfamily is orphan.
Human liver HepG2 cells are transiently transfected with multiple reporter transcription units (MRTUs) in 6-well plates using FuGene 6 reagent (Roche; 3 ml FuGene/1 mg DNA). The MRTU constructs are regulated by a cis-regulating element (promoter). […] A major difference between the CIS and TRANS system is that in CIS activities of endogenous TFs are measured, whereas the TRANS assay evaluates changes in activities of exogenous, chimeric NR-Gal4 proteins. […] At the end of 24 hour incubation, total RNA was isolated using TriZol reagent (Invitrogen). The isolated RNA is then reverse-transcribed using oligo(dT) primer and Mo-MLV reverse transcriptase (Invitrogen) with DNAse I (Ambion) treatment for 30 min. The one-tenth of the produced cDNA was amplified by PCR using Taq DNA polymerase (Invitrogen) and two reporter sequence-specific primers. The PCR products were fluorescently labeled by primer extension with 6-arboxyfluorescein (6-FAM) 5'-labeled reporter sequence-specific primer (2 min at 95 C, 20 s at 68 C and 10 min at 72 C) and these products were digested with 5U of HpaI (New England Biolabs) for 2h at 37 C. The fragments were purified using Qiaquick PCR columns (Qiagen), analyzed on an ABI 3130xL genetic analyzer (Applied Biosystems) with peak positions identified by using a set of X-rhodamine (ROX)-labeled MapMarker1000 molecular weight standards (BioVentures). The raw capillary electrophoresis data was processed using Attagraph software (Attagene).
On to `Cn1cccc1`, for which the call was inactive.

For the compound `CC(=O)/C=C/C1C(C)=CCCC1(C)C` (stereo not given), the result was inactive. In the case of `Nc1ccc(Cl)c(N)c1`, the result was inactive.

`Cc1ccc(C)c(OCCCC(C)(C)C(=O)O)c1`: the outcome was inactive. For `CCCCNC(=S)NCCCC`, the compound was called inactive. For `Oc1ccc(-c2ccccc2)c(Cl)c1`, the AC50 was 33.4 µM (active). As for `CCCCNS(=O)(=O)c1ccccc1`, the result was inactive. In the case of `CC(=O)OC(C)c1ccccc1` (stereo not given), the result was inactive. Still for that read-out and setting: the result for `O=C(O)c1cc(O)c2ccccc2c1O` reads “inactive”; that for `CCC(C)C(=O)OC` (stereo not given), “inactive”.

As to `O=C(C=Cc1ccccc1)OCCc1ccccc1`, the compound was called inactive. Turning to `CC1=CCC2CC1C2(C)C` (stereo not given), the compound was classed as inactive. `CCCCCOC(=O)CCCCC`: the compound was called inactive. Consider `CC(=O)c1ccc(S(=O)(=O)NC(=O)NC2CCCCC2)cc1`, for which the call was inactive. For `CC=C(C)C=CC=C(C)C`, the compound was called inactive. As to `C=CC(C)(CCC=C(C)C)OC(=O)C=Cc1ccccc1` (stereo not given), the compound was called inactive. As to `CCCCC(C=O)CC` (stereo not given), the result was inactive. Same read-out and setting: the result for `O=C1c2ccccc2C(=O)c2cc(S(=O)(=O)O)ccc21` reads “inactive”; that for `CC(=O)OCc1ccccc1`, “inactive”; that for `O=C(O)CCCC(=O)O`, “inactive”. For the compound `COC(Cc1ccccc1)OC`, the compound was called inactive. Same read-out and setting: with `CC=C(C)C(C)=O` the entry was “inactive”.

For the compound `CC=CC(=O)OCC(C)C`, the result was inactive. Turning to `Cc1c(C(=O)c2c[nH]n(C)c2=O)ccc(S(C)(=O)=O)c1C1=NOCC1`, the call was inactive. In the case of `C=Cc1ccc(OC(C)=O)cc1`, the compound was called inactive. Consider `CCN(CC)c1cccc(C)c1`, for which the result was inactive. With `Cc1cc(=O)[nH]c(=O)[nH]1`, the compound was called inactive.

As for `C=CCOC(=O)c1ccc(C(=O)OCC=C)c(C(=O)OCC=C)c1`, the AC50 is 32.5 µM (active). Take `O=C(O)/C=C/c1ccccc1`: the outcome was inactive. As to `CC(C)c1cc(C(C)C)cc(C(C)C)c1`, the result was inactive. On to `Nc1ccnc(=O)[nH]1`, for which the compound was classed as inactive. Consider `N=C1C=CC(=C(c2ccc(N)cc2)c2ccc(N)cc2)C=C1`, for which the compound was classed as inactive. With `C=C1C[C@H]2[C@@H]3C=C(C)C4=CC(=O)CC[C@]4(C)[C@H]3CC[C@]2(C)[C@@]1(OC(C)=O)C(C)=O`, the outcome was inactive. Still for that read-out and setting: the result for `CC1(C)C(=O)N(CO)C(=O)N1CO` reads “inactive”; that for `Cc1cc(C)c(C=O)c(C)c1`, “inactive”; that for `O=C(OCCc1ccccc1)c1ccccc1`, “inactive”. As to `Nc1ccc(O)c([N+](=O)[O-])c1`, the compound was called inactive. As to `CN1CCN(C)CC1`, the result was inactive. With `CCCCCCCCC(CO)CCCCCC` (stereo not given), the compound was called inactive. For `OCCCc1ccccc1`, the result was inactive.

The values above are taken from PubChem BioAssay (EPA / NIEHS).
